Measurements as given in publication PMC5540273 (PLoS ONE, 2017).

Tests used:
Conditions in all cases: concentration: 1 μM, replicates: in singlicate; n = 1
RIOK1 = tested on: RIOK1
RIOK2 = tested on: RIOK2
RIOK3 = tested on: RIOK3
RIPK1 = tested on: RIPK1
RIPK2 = tested on: RIPK2
RIPK4 = tested on: RIPK4
RIPK5 = tested on: RIPK5
ROCK1 = tested on: ROCK1
ROCK2 = tested on: ROCK2
ROS1 = tested on: ROS1
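Also: KINOMEscan kinase panel screen.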

SMILES | %Inh (RIOK1) [%] | %Inh (RIOK2) [%] | %Inh (RIOK3) [%] | %Inh (RIPK1) [%] | %Inh (RIPK2) [%] | %Inh (RIPK4) [%] | %Inh (RIPK5) [%] | %Inh (ROCK1) [%] | %Inh (ROCK2) [%] | %Inh (ROS1) [%]
N#Cc1cnc2cc(-c3cnc(CNCCN4CCOCC4)s3)ccc2c1Nc1ccc(Oc2ccccc2)cc1 [GW664114] | 15 | 0 | 29 | 0 | 26 | 21 | 81 | 0 | 2 | 0
Cl.N#CCc1ccc(Nc2nccc(Nc3ccc(Oc4ccccc4)cc3)n2)cc1 [GW639905] | 21 | 23 | 0 | 0 | 96.1 | 0 | 17 | 31 | 34 | 0
CC(=O)Nc1cn2nc(Oc3cccc(NC(=O)c4cccc(C(F)(F)F)c4)c3)ccc2n1 | 0 | 0 | 39 | 0 | 67 | 0 | 0 | 0 | 0 | 0
O=C(Nc1n[nH]c2cc(-c3cccs3)ccc12)C1CC1 [SB-731284] | 85 | 18 | 82 | 59 | 4 | 10 | 48 | 31 | 32 | 0
CN1CCN(Cc2ccc(NC(=O)Nc3ccc(N(C)c4ccnc(Nc5ccc(CS(C)(=O)=O)cc5)n4)cc3)cc2)CC1.Cl [GW827654] | 94.1 | 100 | 93.4 | 40 | 34 | 72 | 94.9 | 94.6 | 99.2 | 40
Nc1ncc(-c2ccc3nccc(-c4ccncc4)c3c2)cc1S(=O)(=O)N1CCCCC1 [GSK1693850] | 30 | 89 | 41 | 31 | 22 | 5 | 25 | 11 | 13 | 43
O=C(Nc1n[nH]c2nc(-c3ccccc3)ccc12)C1CC1 [SB-708999] | 35 | 1 | 37 | 63 | 0 | 2 | 0 | 21 | 12 | 0
CN(c1ccc(NC(=O)Nc2cccc(Cl)c2)cc1)c1ccnc(N)n1.Cl [GW830707] | 0 | 0 | 0 | 0 | 1 | 5 | 0 | 53 | 35 | 12
CC(C)(C)c1ccc(C(=O)Nc2cn3cc(-n4ccnc4)ccc3n2)cc1 | 0 | 6 | 0 | 2 | 24 | 0 | 34 | 0 | 0 | 0
CN(c1ccc(NC(=O)N2CCN(CCCN3CCOCC3)CC2)cc1)c1ccnc(Nc2ccc(CS(C)(=O)=O)cc2)n1.Cl [GW830899] | 80 | 0 | 82 | 4 | 17 | 100 | 0 | 0 | 0 | 5
Cc1ccc(NC(=O)c2ccc(Cl)c(Cl)c2)cc1-c1ccc(C(=O)Nc2ccncc2)cc1 [GSK1398460] | 50 | 0 | 53 | 23 | 11 | 6 | 4 | 0 | 0 | 20
O=C(O)C(F)(F)F.O=c1[nH]ccc2nc(N[C@@H]3CCNC3)nc(Nc3cc(Cl)cc(Cl)c3)c12 [GSK2188764] | 97.4 | 29 | 100 | 16 | 30 | 44 | 10 | 99.5 | 99.7 | 0
O=C1NC(=O)C(c2ccccc2Cl)=C1Nc1cccc(Cl)c1 [SB-342409] | 4 | 0 | 0 | 4 | 100 | 21 | 14 | 0 | 0 | 0
Nc1ncc(-c2cn[nH]c2)c2scc(-c3ccc4c(c3)CCN4C(=O)Cc3ccccc3)c12 [GSK2593067] | 75 | 86 | 57 | 100 | 94.6 | 0 | 10 | 41 | 36 | 9
NCCC(NC(=O)c1cc(Br)c(-c2ccnc3[nH]ccc23)s1)c1ccccc1.O=C(O)C(F)(F)F.O=C(O)C(F)(F)F (stereo not drawn) [GSK1307810] | 100 | 97.9 | 100 | 81 | 4 | 0 | 1 | 100 | 99.8 | 29
CN(C)c1ncnc2nc[nH]c12 [SKF-31736] | 0 | 0 | 0 | 0 | 0 | 26 | 10 | 58 | 31 | 0
COC(=O)Nc1nc2ccc(Oc3ccc(NC(=O)Nc4cc(C(F)(F)F)ccc4F)cc3)cc2[nH]1.Cl [GW654607] | 2 | 0 | 21 | 74 | 81 | 18 | 0 | 43 | 16 | 6

SMILES | %Inh (RIOK1) [%] | %Inh (RIOK2) [%] | %Inh (RIOK3) [%] | %Inh (RIPK1) [%] | %Inh (RIPK2) [%] | %Inh (RIPK4) [%] | %Inh (RIPK5) [%] | %Inh (ROCK1) [%] | %Inh (ROCK2) [%] | %Inh (ROS1) [%]
Cc1cc(-c2ccnc(Nc3cccc(C#N)c3)n2)cc(C)c1O [GSK1440913] | 100 | 91.7 | 97.9 | 53 | 28 | 37 | 8 | 0 | 0 | 64
Cc1ccc(O)cc1Nc1ccnc2cc(-c3ccc(CN4CCCCC4)o3)ccc12 [GW557777] | 16 | 0 | 21 | 12 | 91 | 4 | 12 | 0 | 0 | 11
Nc1cccc(-c2ccc3c(N)n[nH]c3c2)c1 [GSK2193613] | 93.9 | 64 | 55 | 0 | 0 | 49 | 0 | 42 | 48 | 17
CC(C)c1nc(-c2cccc(NS(=O)(=O)c3c(F)cccc3F)c2)c(-c2ccnc(Nc3ccc(N4CCOCC4)nc3)n2)s1.Cl [GSK1723980] | 25 | 0 | 2 | 0 | 97.7 | 2 | 81 | 6 | 0 | 0
COC(=O)Nc1nc2cc(Oc3ccc(NC(=O)Nc4cccc(SC)c4)cc3)ccc2[nH]1.Cl [GW697999] | 13 | 0 | 2 | 4 | 29 | 2 | 0 | 82 | 55 | 0
CSc1ccc(NC2=C(c3ccc(Cl)cc3)C(=O)NC2=O)cc1 [SB-317658] | 3 | 0 | 20 | 0 | 0 | 16 | 7 | 38 | 0 | 3
O=C(Nc1n[nH]c2nc(-c3ccccc3O)ccc12)C1CC1 [SB-711880] | 43 | 0 | 33 | 70 | 0 | 40 | 0 | 0 | 0 | 0
Cl.Cl.NCC(NC(=O)c1cc(-c2cccnc2)c(-c2ccnc3[nH]ccc23)s1)c1ccccc1 (stereo not drawn) [GSK1323434] | 60 | 54 | 57 | 10 | 26 | 16 | 0 | 99.7 | 99.4 | 20
Cc1ccc(NC(=O)c2ccnc(N3CCCCC3)c2)cc1-c1ccc(C(=O)NCC2CC2)cc1 [GW775610] | 50 | 0 | 35 | 43 | 0 | 36 | 0 | 25 | 7 | 10
Cc1ccc(O)cc1Nc1ccnc2ccc(C(C)(C)C)cc12 [GW856805] | 15 | 0 | 11 | 16 | 79 | 41 | 22 | 51 | 39 | 28
Cc1ccc(Nc2ccnc(Nc3ccc(C)c(F)c3)n2)cc1O.Cl [GW582868] | 19 | 2 | 4 | 1 | 55 | 13 | 0 | 22 | 16 | 33
O=C(O)C(F)(F)F.O=c1[nH]ccc2nc(N[C@@H]3CCNC3)nc(Nc3ccc4c(c3)S(=O)(=O)CC4)c12 [GSK2181306] | 98.9 | 60 | 92.9 | 0 | 9 | 96 | 94.4 | 99.7 | 99.7 | 29
CCn1c(-c2nonc2N)nc2c(-c3ccccc3)ncc(OCCCN)c21.O=C(O)C(F)(F)F.O=C(O)C(F)(F)F [GSK260205] | 7 | 15 | 0 | 0 | 30 | 10 | 0 | 91.7 | 98.4 | 0
Cn1cc(-c2ccc3c(c2)CCN3C(=O)Cc2cc(F)cc(F)c2F)c2c(N)ncnc21 [GSK2634140] | 39 | 15 | 13 | 99.7 | 0 | 0 | 54 | 36 | 30 | 34
CS(=O)(=O)c1cccc(CNc2nc(Nc3ccc4c(c3)CCC(=O)N4)ncc2C(F)(F)F)c1 | 62 | 0 | 59 | 0 | 2 | 17 | 0 | 0 | 0 | 31
CN(C)CCOc1ccc(-c2cc(-c3ccc(Cl)c(O)c3)c(-c3ccncc3)[nH]2)cc1.Cl.Cl [SB-684387] | 0 | 32 | 0 | 36 | 88 | 7 | 13 | 99.2 | 98.9 | 10
